# According to PubChem BioAssay AID1566 (Sanford-Burnham Center for Chemical Genomics, 2009):
# The whole screen tested about 290,000 compounds, of which about 1,800 (0.62%) were called active. The sample holds actives, similar compounds and a random draw of the others, so the mix is not that of the screen. Rule as the data show it: active = inhibition above about 50%; inactive = the rest. Peptide text beside a SMILES is read from it. * marks the point of attachment. OBn = c1ccc(CO*)cc1
# Test: inhibition of NOD2-driven NF-kB reporter – cell-based, luminescence, uHTS, HEK293 (AID 1566)
# Settings: HEK293 NOD2/NF-kB luciferase reporter, at 4 µM, hits give high values
row,Compound,inhibition
1,COc1cc(SC)ccc1C(=O)Nc1nccs1,-159% (inactive)
2,NC(=O)CSc1nc2ccccc2c(=O)n1Cc1ccccc1,5.3% (inactive)
3,Cc1ccc(NC(=O)Nc2ccc3c(c2)CCC3)cc1C,-15.3% (inactive)
4,CC(=O)NCC(=O)N[C@@H](CC(=O)OCc1ccccc1)C(=O)OCc1ccccc1 (Ac-Gly-Asp(OBn)-OBn),15.4% (inactive)
5,CC1CCCC(NCC(O)COC(c2ccc(F)cc2)c2ccc(F)cc2)C1C (stereo unspecified),0.7% (inactive)
6,CCCCN(Cc1ccco1)C(=O)c1cc2c(=O)[nH]c3ccc(C)cc3c2s1,34.9% (inactive)
7,COc1cccc(OCC(=O)Nc2ccncc2)c1,19.9% (inactive)
8,Nn1c(-c2ccc(F)cc2)nc2ccccc2c1=O,12.9% (inactive)
9,CCOC(=O)c1cccc(NC(=O)c2ccc(NC(=O)C3CCCO3)cc2)c1 (stereo unspecified),5.8% (inactive)
10,Cc1ccc(NC(=O)CSc2ccc3c(c2)OCCO3)c(O)c1,54.3% (active)
11,Cc1cc(Br)c(S(=O)(=O)NCc2ccncc2)cc1C,48.6% (inactive)
12,Cc1ccc(S(=O)(=O)N/N=C\c2ccc([N+](=O)[O-])o2)cc1,13.4% (inactive)
13,CCOc1cccc(-c2nnc3sc(C4CCCCC4)nn23)c1,20.8% (inactive)
14,C=CCc1cccc2cc(C(=O)Nc3ccccc3C(=O)O)c(=O)oc12,62.4% (active)
15,CCOC(=O)CNC(=O)c1cc(-c2ccc3c(c2)OCCO3)oc1C,-25% (inactive)
16,S=C(NCc1ccccc1)Nc1cccc2cnccc12,52.6% (active)
17,CNC(=O)CSc1nc2[nH]ncc2c(=O)[nH]1,10.9% (inactive)
18,Cc1onc(-c2ccccc2)c1C(=O)N1CCOC12CCN(c1cccc(F)n1)CC2,14.4% (inactive)
19,Cc1ccc2[nH]c(=O)c3cc(C(=O)N(C)c4ccccc4C)sc3c2c1,13.1% (inactive)
20,Cc1nc(N/N=C/c2ccccn2)sc1C,56.9% (active)
21,COc1ccc(/C(C)=N/NC(=O)c2nnn(-c3nonc3N)c2-c2ccccc2)cc1,6.5% (inactive)
22,Cc1cc(NC(=O)CSc2ccc3nnc(-c4ccc(Cl)cc4)n3n2)no1,5.8% (inactive)

row,Compound,inhibition
1,Cc1c(/C(O)=C2/C(=O)C(=O)N(CCN(C)C)C2c2ccc(C(C)C)cc2)cnn1-c1ccccc1 (stereo unspecified),28.4% (inactive)
2,O=C1OCC2=C1C(c1ccccc1)CC(=O)N2c1ccc(F)cc1 (stereo unspecified),-3.1% (inactive)
3,CCCCN1C=CC(=C2N=c3cccc([N+](=O)[O-])c3=N2)C=C1,7.8% (inactive)
4,CC(=O)CCSc1ncnc2sc(-c3ccccc3)cc12,-124% (inactive)
5,Cc1ccc(C(=O)c2cnc3ccccc3c2-c2ccccc2)cc1,50.7% (active)
6,CCN=C1NN=C(c2cc(C)n(Cc3ccco3)c2C)CS1,82.2% (active)
7,CCOc1ccc(N(C)c2ccc(/C=C3/SC(=S)NC3=O)cc2)cc1,-2.9% (inactive)
8,COc1ccc(NS(=O)(=O)c2ccc3c(c2)OCCO3)cc1OC,52.2% (active)
9,O=C(O)c1ccc(-n2c(/C=C/c3ccccc3)nc3ccccc3c2=O)cc1,-19.9% (inactive)
10,Cc1ccc(-n2c(C)nc3ncnc(-c4ccccc4)c32)cc1,17.9% (inactive)
11,O=C(CCC(=O)N1CCc2ccccc21)Nc1ccccc1,12.5% (inactive)
12,O=C(c1cc(Cl)nc2ccccc12)N(Cc1nnc(-c2ccccc2Cl)o1)C1CC1,14.2% (inactive)
13,CCc1ccc(NC(=S)N(Cc2cccnc2)Cc2ccco2)cc1,6.5% (inactive)
14,CC(OC(=O)C1CCN(S(=O)(=O)c2ccc(Cl)cc2)CC1)C(=O)N1CCc2ccccc21 (stereo unspecified),-4.3% (inactive)
15,O=C(c1ccccc1)N1CCN(CC(O)COc2cccc3ccccc23)CC1 (stereo unspecified),-10% (inactive)
16,CCOc1ccc(-n2c(N)c(-c3nc4ccccc4[nH]3)sc2=S)cc1,9.9% (inactive)
17,Cc1ccc(Cn2c(SC3CCOC3=O)nc3ccccc3c2=O)cc1 (stereo unspecified),-3.1% (inactive)
18,COC(=O)C(C)Oc1ccc(-c2nccc(-c3cccs3)n2)cc1 (stereo unspecified),-13.1% (inactive)
19,COc1ccc(/C=C2\SC(=S)N(CCC(=O)NC3C=CS(=O)(=O)C3)C2=O)cc1 (stereo unspecified),11.8% (inactive)
20,CCC1C/C(=C\c2cccnc2)C(=O)/C(=C/c2cccnc2)C1 (stereo unspecified),94.6% (active)
21,Cc1ccc2[nH]c3c(NCc4ccccc4)ncnc3c2c1,39.4% (inactive)
22,Cc1cc(C(=O)OCC(=O)Nc2cc(S(=O)(=O)N(C)C)ccc2Cl)c2ccccc2n1,10.5% (inactive)

row,Compound,inhibition
1,COCCCN=C1NN=C(c2cc(C)n(-c3ccccc3F)c2C)CS1,-10.1% (inactive)
2,O=C(CNc1ccccc1)N/N=C/c1c(O)ccc2ccccc12,19.3% (inactive)
3,C(=N\N(c1ccccc1)c1ccccc1)/c1ccc(N2CCOCC2)s1,11.6% (inactive)
4,CCN(CC)c1ccc2cc(-c3nc4ccccc4[nH]3)c(=O)oc2c1,-69.7% (inactive)
5,CN(C)Cc1c(O)ccc2c(-c3ccccc3)cc(=O)oc12,1.4% (inactive)
6,N#CC(c1nc2ccccc2nc1N1CCCC1)S(=O)(=O)c1ccccc1 (stereo unspecified),-3.3% (inactive)
7,CCCCCC(C)NC(=O)c1ccoc1C (stereo unspecified),12.6% (inactive)
8,Nc1cccc(Oc2ccc3c(c2)C(=O)NC3=O)c1,-12.7% (inactive)
9,CC(C)Cn1c(=O)c(C(=O)Nc2cnccn2)c(O)c2ccccc21,16.2% (inactive)
10,COC(=O)c1c(NC(=O)c2ccc(OC(C)C)cc2)sc2c1CC(C)(C)NC2(C)C,7.3% (inactive)
11,CCCOc1ccc(/C=N/Nc2ccccc2[N+](=O)[O-])c(OCCC)c1,30.3% (inactive)
12,CCc1oc2ccccc2c1C(=O)CCN1CCCCC1,3.9% (inactive)
13,Cc1cccc(C2(c3cccc(C)c3)CC2C(=O)Nc2ccc([N+](=O)[O-])cc2O)c1 (stereo unspecified),48.8% (inactive)
14,Cc1cccc(NC(=O)N2CCC(C(=O)c3ccc(F)cc3)CC2)c1,-7.7% (inactive)
15,Cc1ccc(C23CC4CC(CC(NC(=O)NC(C)(C)CO)(C4)C2)C3)cc1,-8.2% (inactive)
16,Oc1ccc(N=Nc2ccc3c(c2)OCCO3)c(O)c1,-142% (inactive)
17,COc1cc(C(=O)N[C@H](C(=O)NC(C)C23CC4CC(CC(C4)C2)C3)C(C)C)cc(OC)c1OC (stereo partly specified),4% (inactive)
18,N#CC1=C(SCC(=O)NC2CC2)NC(=O)C(C#N)C12CCCCC2 (stereo unspecified),-1.6% (inactive)
19,Cc1c(C#N)sc2nc(-c3ccccc3)nc(N3CCCC3)c12,-1.5% (inactive)
20,CC(=O)Nc1cccc2c1C(=O)N(c1cccc(OC(C)=O)c1)C2=O,17.8% (inactive)
21,COc1ccc(NC(=O)c2c(NC(=O)CNCc3ccco3)sc3c2CCC3)cc1,6.3% (inactive)
22,CCCC(C(=O)NC1CCCC1)N(CC1CCCO1)C(=O)c1snc(C(N)=O)c1N (stereo unspecified),-7.3% (inactive)
